Screening results: PubChem BioAssay, The Scripps Research Institute Molecular Screening Center
Sampled rows, rich in hits. Any-hit rate of the full collection: about 4.1%.
hgDAF12 agonist = H. glycines DAF-12 receptor agonists, primary screen, cell-based, luminescence, HEK293, GAL4 fusion, UAS-luciferase | activation, % at 6.8 µM | Nuclear hormone receptor DAF-12 (Heterodera glycines), GAL4 fusion | 370,000 tested, 1.8% active | AID 687014, 2013 | HEK293 GAL4-hgDAF12 UAS-luciferase reporter, agonist luminescence; normalized to butyrate control;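 active = activation above a cutoff set at the mean of all screened compounds plus 3 SD, cut at about 10% in these data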
ssDAF12 agonist = S. stercoralis DAF-12 nuclear receptor activators, primary screen, cell-based, luminescence, HEK293, GRIP1 co-expression, lit1-tk-luc; Nuclear hormone receptor DAF-12 (Strongyloides stercoralis); HEK293 ssDAF-12/GRIP1 lit1-tk-luc reporter; % of 3 µM dafachronic acid response; 370,000 tested, 1% active; activation, % at 6.8 µM;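 active = activation above the mean over all tested compounds plus 3 SD, cut at about 0.9% in these data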
hcDAF12 agonist = H. contortus DAF-12 nuclear receptor activators, primary screen, cell-based, luminescence, HEK293, lit1-tk-luc reporter; AID 652067, 2013; 370,000 tested, 1.4% active; activation, % at 6.8 µM; HEK293 hcDAF-12 lit1-tk-luc reporter; 0% DMSO, 100% Δ7-dafachronic acid;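 active = activation above the mean of all tested compounds plus 3 SD, cut at about 5.5% in these data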
DAX1 inh-1 = DAX1 (NR0B1) inhibitors on StAR promoter, primary screen, cell-based, luminescence, SF-1 (NR5A1), full-length DAX-1; 370,000 tested, 1.1% active; AID 652010, 2013; inhibition, % at 6.8 µM; HEK293T StAR-luciferase reporter, SF-1/DAX-1 repression relief;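 active = inhibition above the mean over all tested compounds plus 3 SD, cut at about 3.6% in these data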;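 note: higher inhibition means more luminescence from relief of DAX-1 repression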
DAX1 inh-2 = DAX1 (NR0B1) inhibitors, primary screen, cell-based, HEK293, Gal4-DAX1, luciferase luminescence; Nuclear receptor subfamily 0 group B member 1 (Homo sapiens), P51843; HEK293 Gal4-DAX1 luciferase reporter; inhibition, % at 6.75 µM; 340,000 tested, 0.99% active; AID 504766, 2011;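 active = inhibition above the mean over all tested compounds plus 3 SD, cut at about 4.2% in these data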;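 note: inhibition shows as a rise in luminescence from relieved DAX1 repression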
Target sequence (P51843 207-470 limits assumed): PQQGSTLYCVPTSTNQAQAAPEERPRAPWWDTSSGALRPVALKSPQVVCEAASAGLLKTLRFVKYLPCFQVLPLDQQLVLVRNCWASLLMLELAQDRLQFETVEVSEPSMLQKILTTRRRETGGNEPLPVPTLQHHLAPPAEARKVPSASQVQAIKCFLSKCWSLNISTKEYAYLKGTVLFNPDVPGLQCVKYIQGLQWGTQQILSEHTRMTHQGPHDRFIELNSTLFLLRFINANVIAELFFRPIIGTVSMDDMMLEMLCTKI
hgDAF12 conf = H. glycines DAF-12 receptor agonists, confirmation, cell-based, luminescence, HEK293, GAL4-LBD fusion; 3,300 tested, 80% active; shares compounds with hgDAF12 agonist; activation, % at 6.8 µM; HEK293 GAL4-hgDAF12 luciferase reporter, agonist mode; percent of butyrate response;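 active = mean activation over triplicate wells above the hit cutoff derived from the earlier primary screen, cut at about 11% in these data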
LXR ag 2 = LXR agonists, Gal4 luciferase reporter, confirmation, counter-screen for hgDAF-12 agonist project, cell-based, luminescence, HEK293, H. glycines campaign; shares compounds with hgDAF12 agonist; 24 h; activation, % at 6.8 µM; 3,300 tested, under 10 active;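 active = mean activation of the triplicate above a set limit carried over from the primary screen, none filed active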
Of the large screens only hits and unclear results are named; the others gave an inactive call (follow-up assays come after a bar, where shown).

Cc1ccc(-c2cc(-c3nnc(SCC(=O)Nc4nccs4)n3N)[nH]n2)cc1	hgDAF12 agonist 13.3 (no result: DAX1 inh-2) | hgDAF12 conf 10.4 | LXR ag 2 inactive
S=C(NCCc1cccc(Cl)c1)NC1CCCCC1	hgDAF12 agonist 13.9 | hgDAF12 conf 11.1 | LXR ag 2 inactive
NS(=O)(=O)c1ccc(C(=O)Nc2ccc(-c3nc4cccnc4s3)cc2)cc1	hgDAF12 agonist 14 | hgDAF12 conf 14 | LXR ag 2 inactive
CCN(Cc1ccccc1)c1ccc(N=Nc2nn(C)c(C)c2[N+](=O)[O-])cc1	none
C#CCNC(=O)C[C@H]1C[C@@]2(C(=O)OC)C(=C[C@H](C(C)C)O[C@@H]2C2CC2)N(CCCCCCCC)C1=O	hgDAF12 agonist 13.6 (no result: DAX1 inh-2) | hgDAF12 conf inactive | LXR ag 2 inactive
Oc1oc(-c2ccccc2)nc1/C=N/c1ccccn1	hgDAF12 agonist 16 | hgDAF12 conf inactive | LXR ag 2 inactive
CC(C)CSc1nnc2c(n1)[nH]c1ccccc12	hgDAF12 agonist 13.8, ssDAF12 agonist 1.2, hcDAF12 agonist 6.4, DAX1 inh-1 4.0 | hgDAF12 conf 12.4 | LXR ag 2 inactive
COc1cccc2cc(-c3nc4ccccc4[nH]3)c(=O)oc12	hgDAF12 agonist 15.1, ssDAF12 agonist 1.1 | hgDAF12 conf 17.4 | LXR ag 2 inactive
CCC(=O)Nc1ccccc1C(=O)OCC(=O)c1ccccc1	hgDAF12 agonist 16.4, ssDAF12 agonist 1.3, DAX1 inh-1 3.7 | hgDAF12 conf 17.3 | LXR ag 2 inactive
CCN(CC)CCNC(=O)c1ccc(NC(=O)c2cc(S(=O)(=O)N3CCCCC3)ccc2N2CCOCC2)cc1	none
CC(=O)c1c(C)[nH]c(C(=O)CN2C(=O)NC3(CCCCC3C)C2=O)c1C (configuration not stated)	none
NNC(=O)c1csc(COc2cc(Cl)cc(Cl)c2)n1	none (no result: DAX1 inh-2)
O=S(=O)(Nc1nc2ccccc2nc1NCc1ccco1)c1ccc(Cl)cc1	none
CCCc1nc2ccc(C)cn2c1Cc1ccc(C)cc1	hgDAF12 agonist 14 (no result: DAX1 inh-2) | hgDAF12 conf inactive | LXR ag 2 inactive
COc1cc2cc3c(N)c(C(=O)NCc4ccco4)sc3nc2cc1OC	none (no result: hgDAF12 agonist, ssDAF12 agonist, hcDAF12 agonist, DAX1 inh-1)
O=C(N/N=C/C=C/c1ccccc1)c1ccncc1	none
CCC(=O)Nc1ccc2c(c1)OCCO2	none
O=[N+]([O-])c1ccc(NN=Cc2ccc3c(c2)OCO3)nc1	hgDAF12 agonist 15, DAX1 inh-2 7.2 | hgDAF12 conf 17 | LXR ag 2 inactive
O=C(O)CCCCCCCCCCCc1ccccc1	none
CC1SC(C)C(=O)N(CC(=O)Nc2ccc3c(c2)OCO3)C1=O (configuration not stated)	hgDAF12 agonist 14 | hgDAF12 conf inactive | LXR ag 2 inactive
COc1ccc(Cl)cc1N(C(=O)Nc1cccc(Cl)c1)C1=NCC(C)S1 (configuration not stated)	none
CCCOc1ccc(-c2c(=O)n(O)c3ccccc3[n+]2[O-])cc1	hgDAF12 agonist 20, hcDAF12 agonist 6.2, DAX1 inh-1 4.5 | hgDAF12 conf 13 | LXR ag 2 inactive
COc1ccc(/C=C/C(=O)c2ccc3c(c2)OCO3)c(OC)c1	hgDAF12 agonist 24 | hgDAF12 conf 17 | LXR ag 2 inactive
CN(Cc1ccccc1F)c1cc2c(c3c1ccn3C)C1CCC2C1 (configuration not stated)	none (no result: DAX1 inh-2)
CCOc1ccc2nc(NC(=O)CN3CCN(C)CC3)sc2c1	none
CCn1c2ccccc2c2nnc(SCCN3CCOCC3)nc21	none
COc1ccc(-n2cc(-c3ccccc3)nc2SC)cc1	hgDAF12 agonist 15 | hgDAF12 conf 11 | LXR ag 2 inactive
COCCn1c(C)cc(C(=O)Cn2nc(C(=O)O)c3ccccc3c2=O)c1C	hgDAF12 agonist 14 | hgDAF12 conf 12 | LXR ag 2 inactive
Cc1cc(N2CCN(CC(C)(C)O)C[C@@H]2C)ccc1N1CCN(Cc2ccccc2)[C@H](C)C1	none (no result: DAX1 inh-2)
Cc1cc(C)c2c(N)c(C(=O)N/N=C/c3cccnc3)sc2n1	none (no result: DAX1 inh-2)
O=C(CN1CCN(c2ccc(Cl)cc2[N+](=O)[O-])CC1)N1CCOCC1	none
Cc1ccnc(NC(=O)/C=C/c2cccs2)c1	hgDAF12 agonist 16, hcDAF12 agonist 5.6 | hgDAF12 conf 19 | LXR ag 2 inactive
Cc1cccnc1NC(=O)c1ccc2c(c1)OCO2	none
Cc1ccc(-n2nnc(-c3cccnc3)n2)cc1	none
O=C(/C=C/c1cccc([N+](=O)[O-])c1)N1CCN(C(=O)c2ccco2)CC1	none
CC(C)CC(NC(=O)c1ccc(C#CC(C)(C)O)s1)C(=O)O (configuration not stated)	none
O=C(NCCc1c[nH]c2ccccc12)OCc1cn(Cc2ccccc2F)nn1	none (no result: DAX1 inh-2)
Cc1cc(/C=C2\SC(=S)NC2=O)c(C)n1-c1ccc(O)cc1	hgDAF12 agonist 14 | hgDAF12 conf inactive | LXR ag 2 inactive
CC(C)C(N)c1csc(Nc2nncc3ccccc23)n1 (configuration not stated)	hgDAF12 agonist 14 (no result: DAX1 inh-2) | hgDAF12 conf inactive | LXR ag 2 inactive
CC(C)N(Cc1cn(Cc2ccccc2)nn1)S(=O)(=O)c1ccccc1Br	none (no result: DAX1 inh-2)
Cc1ccc2nc(-c3ccc(NC(=O)COCC(=O)O)cc3)sc2c1	hgDAF12 agonist 16 | hgDAF12 conf 11 | LXR ag 2 inactive
COc1ccc(-n2ncc3c(NC(C)C)ncnc32)cc1	hgDAF12 agonist 19 | hgDAF12 conf 17 | LXR ag 2 inactive
O=C(NCC1CCCO1)c1cc(-c2ccc(F)cc2)no1 (configuration not stated)	hgDAF12 agonist 18.4 | hgDAF12 conf 19.1 | LXR ag 2 inactive
CCOC(=O)C1=NOC(C(=O)NC2CCCC2)(C(=O)C2CC2)C1 (configuration not stated)	none (no result: DAX1 inh-2)
c1ccc(CSc2ccc(-c3ccco3)nn2)cc1	hgDAF12 agonist 15.2 | hgDAF12 conf 14.8 | LXR ag 2 inactive
COc1cc(OC)cc(C(=O)Nc2cccc3c2CCCC3)c1	none
O=C(CSc1nnc(-c2ccccc2)n1-c1ccc(Cl)cc1)Nc1ccccc1-c1ccccc1	none (no result: DAX1 inh-2)
Cc1ccc(Nc2n[nH]c(=S)s2)cc1C	hgDAF12 agonist 18, DAX1 inh-1 3.8 | hgDAF12 conf 11 | LXR ag 2 inactive
O=C1CCc2cc(S(=O)(=O)Nc3ccccc3F)ccc2N1	hgDAF12 agonist 25 | hgDAF12 conf inactive | LXR ag 2 inactive
